PubChem BioAssay (NCATS)
Activity calls are given as the source filed them.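 Rule for the calls: active = compounds whose dose series gives a full or clear partial fitted curve of increased nuclear translocation; inconclusive = weak partial curve or effect only at the top dose; inactive = no dose-dependent translocation response.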

Molecular target: Glucocorticoid receptor (Homo sapiens) (UniProt P04150)
Assay: GR-GFP Redistribution (AID 450)
Conditions: U2OS GR-GFP nuclear translocation, laser cytometry, 2 h
Description: NIH Molecular Libraries Screening Centers Network [MLSCN]
NIH Chemical Genomics Center [NCGC]
The glucocorticoid receptor (GR) Redistribution assay (BioImage) enables the visualization of GR cytoplasmic to nuclear translocation by the use of a GR-GFP fusion. GR is normally cytosolic, however ligands such as dexamethasone, cause nuclear translocation where the protein binds to response elements and interacts with various co-factors to modulate transcription. Because both functional agonists and antagonists can induce nuclear translocation, this assay can detect ligands regardless of their effects on gene expression. GR-GFP expressing U20S cells were used here. Dexamethasone was the positive control for translocation and data normalization. Detection of nuclear translocation was performed in 1536-well plates using the Acumen laser scanning plate cytometer (TTP LabTech). Validation of this assay and a detailed protocol have been described.
NCGC Assay Protocol Summary:
GR-GFP U2OS cells were maintained in DMEM with Glutamax and high glucose, 1% v/v penicillin-streptomycin, and 0.5 mg/mL Geneticin. For cell culture, 10% […] fetal bovine serum (FBS) was used (Invitrogen #26140-079). For cell plating 10% dextran, charcoal-stripped FBS (Hyclone SH30068.03) was used. U2OS cells were trypsin treated, suspended in medium, and passed through a 40 um basket filter. The cells were seeded at 600 cells/5 uL/well into clear-bottom black sided 1536-well plates and incubated for approximately 20 hrs, 37degC, 5%, CO2 in a tissue culture incubator. Twenty-three nL of compound was delivered by pin tool and the plates were incubated as above for 2 hrs. The compounds were tested as a 7-point titration ranging from 46 uM to 0.6 nM. The cells were fixed using the Kalypsys Washer/Dispenser station. The fixing protocol involved aspiration of the cell media, addition of 6 uL/well of PBS, aspiration of PBS, addition of 5uL/well of 100% methanol, aspiration of methanol, and addition of 3 uL/well PBS with 1.5 uM propidium iodide (PI). The plates were read by the Acumen Explorer using a 1 x 8 um scan of the whole well area. PI fluorescence triggered the collection of PI and GFP signals. A nuclei population was defined by a 10 to 100 um width and depth filter that eliminated small and large fluorescent particles. Two subpopulations of nuclei were then defined by peak intensity of GFP fluorescence to obtain translocated and untranslocated objects. The number of translocated objects was used for data normalization.
Keywords: NIH Roadmap, MLSCN, MLI, MLSMR, sOGT, qHTS, NCGC
Potency is the fitted concentration of half-maximal effect.

Chain of Glucocorticoid receptor (Homo sapiens) (P04150 whole entry, looked up): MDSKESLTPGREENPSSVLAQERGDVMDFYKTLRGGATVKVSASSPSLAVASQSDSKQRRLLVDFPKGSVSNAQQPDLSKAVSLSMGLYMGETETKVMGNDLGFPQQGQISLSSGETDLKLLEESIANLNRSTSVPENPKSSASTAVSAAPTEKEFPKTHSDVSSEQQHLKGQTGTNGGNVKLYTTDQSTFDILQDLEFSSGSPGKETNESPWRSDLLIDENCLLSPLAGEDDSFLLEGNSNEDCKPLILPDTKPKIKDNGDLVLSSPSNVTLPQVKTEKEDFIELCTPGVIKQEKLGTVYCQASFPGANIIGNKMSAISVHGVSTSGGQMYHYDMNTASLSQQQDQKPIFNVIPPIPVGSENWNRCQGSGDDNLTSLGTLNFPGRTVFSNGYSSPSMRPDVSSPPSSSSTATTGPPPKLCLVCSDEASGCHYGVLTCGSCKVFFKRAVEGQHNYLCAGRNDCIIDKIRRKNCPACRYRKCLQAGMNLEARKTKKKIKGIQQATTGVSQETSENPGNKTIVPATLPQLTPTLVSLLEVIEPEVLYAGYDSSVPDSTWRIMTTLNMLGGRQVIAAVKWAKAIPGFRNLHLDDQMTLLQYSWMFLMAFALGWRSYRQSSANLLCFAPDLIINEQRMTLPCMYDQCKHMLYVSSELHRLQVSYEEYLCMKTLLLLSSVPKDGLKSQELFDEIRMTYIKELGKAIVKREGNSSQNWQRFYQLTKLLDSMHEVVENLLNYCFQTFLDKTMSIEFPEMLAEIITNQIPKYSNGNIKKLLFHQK

Potency, inactive:
COCCn1c(=O)cnc2cnc(Oc3cccc(Cl)c3)nc21 > 9.22 µM
CN1CCN(c2ncncc2-c2ccccc2Cl)CC1 > 46 µM
O=c1c(CCc2ccccc2)nc2cnc(Nc3ccccc3)nc2n1Cc1cccs1 > 9.22 µM
COCCn1c(=O)c(-c2cccs2)nc2cnc(N3CCOCC3)nc21 > 9.22 µM
Cc1ccccc1-c1ccc2ncnc(NCc3cccnc3)c2c1 > 46 µM
Cn1c(=O)c(CCc2ccccc2)nc2cncnc21 > 9.22 µM
COc1ccc2[nH]cc(CCNc3cc(-c4ccoc4)ncn3)c2c1 > 46 µM
CN(Cc1ccco1)c1ccnc(-c2ccoc2)n1 > 46 µM
Cc1noc(C)c1-c1ccc2ncnc(N3CCC(C(=O)O)CC3)c2c1 > 46 µM
COc1cccc(Nc2ncc3nc(-c4cc(F)cc(F)c4)c(=O)n(C4CC4)c3n2)c1 > 9.22 µM
COc1ccccc1-c1nccc(NCc2cccnc2)n1 > 46 µM
CO[C@H]1C[C@@H](O[C@@H]2[C@H](C)[C@H](O[C@@H]3O[C@@H](C)C[C@@H](N(C)C)[C@@H]3O)[C@H](C)C[C@]3(CO3)C(=O)[C@H](C)[C@H](O)[C@H](C)[C@H](C)OC(=O)[C@@H]2C)O[C@@H](C)[C@H]1O > 20.6 µM
C[N+]1(C)CCC[C@@H](OC(=O)C(O)(c2ccccc2)c2ccccc2)C1 > 20.6 µM
COCCn1c(=O)c(CCc2ccccc2)nc2cnc(Nc3ccccc3)nc21 > 9.22 µM
CN(Cc1ccco1)c1nc(-c2ccccc2Cl)nc2ccccc12 > 46 µM
COCCn1c(=O)c(-c2ccc(F)c(F)c2)nc2cncnc21 > 9.22 µM
COc1ccc(CNc2nc(-c3ccc(C(=O)N(C)C)cc3)nc3ccccc23)c(OC)c1 > 46 µM
CCN[C@@H]1C[C@H](C)S(=O)(=O)c2sc(S(N)(=O)=O)cc21 > 20.6 µM
COCCn1c(=O)c(-c2ccc(OC)cc2)nc2cnc(N3CCOCC3)nc21 > 9.22 µM
CNc1nc(-c2cccc(NS(C)(=O)=O)c2)nc2ccccc12 > 46 µM
CCNc1ncc2nc(-c3ccc(Cl)cc3)c(=O)n(C3CC3)c2n1 > 9.22 µM
COc1ccc2[nH]cc(CCNc3ccnc(-c4cccnc4)n3)c2c1 > 46 µM
Cc1ccccc1-c1nccc(-n2ccnc2)n1 > 46 µM
COc1ncc2nc(-c3ccccc3)c(=O)n(CCC#N)c2n1 > 9.22 µM
N#CCCn1c(=O)c(-c2cccs2)nc2cnc(N3CCOCC3)nc21 > 9.22 µM
COc1ccc(-c2nc3cnc(Nc4cccc(OC)c4)nc3n(CCC#N)c2=O)cc1 > 9.22 µM
c1ccc(CNc2ccnc(-c3ccc4c(c3)OCO4)n2)cc1 > 46 µM
CCNc1ncc2nc(-c3cc(F)cc(F)c3)c(=O)n(C3CC3)c2n1 > 9.22 µM
CCNc1ncc2nc(-c3ccc(F)cc3)c(=O)n(CCC#N)c2n1 > 9.22 µM
COCCn1c(=O)cnc2cnc(N(C)C)nc21 > 9.22 µM
CN1CCN(c2ncc3nc(-c4ccc(F)cc4)c(=O)n(C4CC4)c3n2)CC1 > 9.22 µM
O=c1cnc2cnc(N3CCNCC3)nc2n1C1CC1 > 9.22 µM
COCCn1c(=O)c(C)nc2cnc(Oc3cccc(Cl)c3)nc21 > 9.22 µM
COc1ccc(CNc2ncncc2-c2ccoc2)c(OC)c1 > 46 µM
COc1cccc(Nc2ncc3nc(-c4cccs4)c(=O)n(CCC#N)c3n2)c1 > 9.22 µM
COc1ccc(Oc2ncc3nc(-c4ccc(F)cc4)c(=O)n(C)c3n2)cc1 > 9.22 µM
Cn1c(=O)c(CCc2ccccc2)nc2cnc(Oc3ccccc3)nc21 > 9.22 µM
COc1ccccc1CNc1ncnc2ccc(-c3cccc(C#N)c3)cc12 > 46 µM
CN(C)c1ncc2nc(-c3cc(F)cc(F)c3)c(=O)n(CCc3ccccc3)c2n1 > 9.22 µM
COc1ccc(-c2nc3cnc(N(C)C)nc3n(CCC#N)c2=O)cc1 > 9.22 µM
